Test results from the supplement of paper PMC9262897, “Low-cost anti-mycobacterial drug discovery using engineered E. coli” (Nature Communications, 2022).
Structures can show the parent of a compound that is named as a salt. ± gives the standard deviation of the averaged measurements.

system: E. coli TESEC Mtb DapB; test: growth (OD600 after 10 h); higher = more growth (less inhibition); conditions: arabinose induction (level): High; compound 0.1 mM; raw OD600 reference: median of DMSO wells […], cell-free background 0.041
Procedure: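 TESEC E. coli strains in which the native enzyme is deleted and replaced by arabinose-inducible Mtb Asd, DapB, CysH or TrpD, each grown in its selective medium. Strains were screened against the Prestwick library at 0.1 mM and 1% DMSO in 384-well format at low and high arabinose induction. Growth is read as OD600 after 10 h in triplicate.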

Row | SMILES | growth
1 | CCN(CCCCOC(=O)c1ccc(OC)c(OC)c1)C(C)Cc1ccc(OC)cc1 (stereo not given) [Mebeverine hydrochloride] | 0.166 ± 0.012
2 | COc1cc(C(=O)OCCCN2CCCN(CCCOC(=O)c3cc(OC)c(OC)c(OC)c3)CC2)cc(OC)c1OC [Dilazep dihydrochloride] | 0.171 ± 0.013
3 | CCn1cc(C(=O)O)c(=O)c2cnc(N3CCNCC3)nc21 [Pipemidic acid] | 0.188 ± 0.0053
4 | O=C(O)c1cccnc1 [Niacin] | 0.211 ± 0.016
5 | CC(=O)Oc1cc(C(F)(F)F)ccc1C(=O)O [Triflusal] | 0.207 ± 0.0034
6 | CO/N=C(\C(=O)N[C@@H]1C(=O)N2C(C(=O)O)=C(COC(C)=O)CS[C@H]12)c1csc(N)n1 [Cefotaxime sodium salt] | 0.0632 ± 0.014
7 | Cc1ncc(C[n+]2csc(CCO)c2C)c(N)n1 [Thiamine hydrochloride] | 0.227 ± 0.024
8 | C=C[C@H]1CN2CC[C@H]1C[C@@H]2[C@@H](O)c1ccnc2ccc(OC)cc12 [Quinidine hydrochloride monohydrate] | 0.198 ± 0.0064
9 | NS(=O)(=O)c1cc(C(=O)O)cc(N2CCCC2)c1Oc1ccccc1 [Piretanide] | 0.21 ± 0.029
10 | O=C1c2cccc(O)c2C(=O)c2c(O)cccc21 [1,8-Dihydroxyanthraquinone] | 0.189 ± 0.0068
11 | OC(CCN1CCCCC1)(c1ccccc1)c1ccccc1 [Pridinol methanesulfonate salt] | 0.194 ± 0.02
12 | CC(C)C(=O)c1c(C(C)C)nn2ccccc12 [Ibudilast] | 0.194 ± 0.012
13 | CCOC(=O)[C@@](C)(N)Cc1ccc(O)c(O)c1 [Methyldopate hydrochloride] | 0.155 ± 0.01
14 | Cc1onc(-c2c(F)cccc2Cl)c1C(=O)N[C@@H]1C(=O)N2[C@@H]1SC(C)(C)[C@@H]2C(=O)O [Flucloxacillin sodium] | 0.196 ± 0.0025
15 | CN1CCC(=C2c3ccccc3Sc3ccccc32)CC1 [Pimethixene maleate] | 0.15 ± 0.011
16 | COc1cc([S+](C)[O-])ccc1-c1nc2cccnc2[nH]1 (stereo not given) [Sulmazole] | 0.18 ± 0.0052
17 | CCCCN(CCCC)CCCOC(=O)c1ccc(N)cc1 [Butacaine] | 0.182 ± 0.0067
18 | CC[C@]12CCCN3CCc4c(n(c5ccccc45)C(=O)C1)[C@@H]32 [Eburnamonine (-)] | 0.176 ± 0.0063
19 | Nc1ccc(S(N)(=O)=O)cc1 [Sulfanilamide] | 0.217 ± 0.022
20 | CCCSc1ccc2[nH]c(NC(=O)OC)nc2c1 [Albendazole] | 0.205 ± 0.0098

same assay, conditions: arabinose induction (level): Low; compound 0.1 mM; raw OD600 reference: median of DMSO wells 0.227, cell-free background 0.041

Row | SMILES | growth
21 | CCN(CCCCOC(=O)c1ccc(OC)c(OC)c1)C(C)Cc1ccc(OC)cc1 (stereo not given) [Mebeverine hydrochloride] | 0.252 ± 0.032
22 | COc1cc(C(=O)OCCCN2CCCN(CCCOC(=O)c3cc(OC)c(OC)c(OC)c3)CC2)cc(OC)c1OC [Dilazep dihydrochloride] | 0.211 ± 0.034
23 | CCn1cc(C(=O)O)c(=O)c2cnc(N3CCNCC3)nc21 [Pipemidic acid] | 0.168 ± 0.0065
24 | O=C(O)c1cccnc1 [Niacin] | 0.238 ± 0.0084
25 | CC(=O)Oc1cc(C(F)(F)F)ccc1C(=O)O [Triflusal] | 0.206 ± 0.015
26 | CO/N=C(\C(=O)N[C@@H]1C(=O)N2C(C(=O)O)=C(COC(C)=O)CS[C@H]12)c1csc(N)n1 [Cefotaxime sodium salt] | 0.0489 ± 0.0033
27 | Cc1ncc(C[n+]2csc(CCO)c2C)c(N)n1 [Thiamine hydrochloride] | 0.217 ± 0.015
28 | C=C[C@H]1CN2CC[C@H]1C[C@@H]2[C@@H](O)c1ccnc2ccc(OC)cc12 [Quinidine hydrochloride monohydrate] | 0.229 ± 0.034
29 | NS(=O)(=O)c1cc(C(=O)O)cc(N2CCCC2)c1Oc1ccccc1 [Piretanide] | 0.245 ± 0.025
30 | O=C1c2cccc(O)c2C(=O)c2c(O)cccc21 [1,8-Dihydroxyanthraquinone] | 0.255 ± 0.067
31 | OC(CCN1CCCCC1)(c1ccccc1)c1ccccc1 [Pridinol methanesulfonate salt] | 0.262 ± 0.035
32 | CC(C)C(=O)c1c(C(C)C)nn2ccccc12 [Ibudilast] | 0.208 ± 0.038
33 | CCOC(=O)[C@@](C)(N)Cc1ccc(O)c(O)c1 [Methyldopate hydrochloride] | 0.152 ± 0.016
34 | Cc1onc(-c2c(F)cccc2Cl)c1C(=O)N[C@@H]1C(=O)N2[C@@H]1SC(C)(C)[C@@H]2C(=O)O [Flucloxacillin sodium] | 0.259 ± 0.034
35 | CN1CCC(=C2c3ccccc3Sc3ccccc32)CC1 [Pimethixene maleate] | 0.223 ± 0.069
36 | COc1cc([S+](C)[O-])ccc1-c1nc2cccnc2[nH]1 (stereo not given) [Sulmazole] | 0.209 ± 0.0037
37 | CCCCN(CCCC)CCCOC(=O)c1ccc(N)cc1 [Butacaine] | 0.208 ± 0.016
38 | CC[C@]12CCCN3CCc4c(n(c5ccccc45)C(=O)C1)[C@@H]32 [Eburnamonine (-)] | 0.176 ± 0.012
39 | Nc1ccc(S(N)(=O)=O)cc1 [Sulfanilamide] | 0.263 ± 0.038
40 | CCCSc1ccc2[nH]c(NC(=O)OC)nc2c1 [Albendazole] | 0.25 ± 0.025
